Rows were chosen to be rich in hits. Some 12% of all compounds tested hit in one or more screens of this group.
BAZ2B inh: BAZ2B (human) inhibition. Potency, µM (top dose mostly 114 µM), for inactives: at the top dose activity change, negative = inhibition, usual class: inhibitors. Q9UIF8. AlphaScreen BAZ2B-H3K14Ac peptide displacement. hit rate 4.4% among 360,000. AID 504333; further: on the % scale 0 is the no-effect control and ±100 the full control effect; nearly all actives have a fitted effect of over 60% in size
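AlphaScreen displacement of biotin-H3(5-23)K14Ac peptide (50 nM final) from BAZ2B (50 nM final) in PBS pH 7.4, 0.01% Tween-20; complex preformed 30 min RT, then compounds (top 110 uM) 30 min RT, beads 20 min dark.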
JMJD2A Tudor inh: JMJD2A Tudor domain (human) inhibition | Potency, µM (top dose mostly 114 µM), for inactives: at the highest dose activity change, negative = inhibition, most hits filed as inhibitors | O75164 | AID 504339 | hit rate 4.4% among 390,000 | AlphaScreen JMJD2A-Tudor / H3K4me3 peptide binding; further: on the % scale 0 is the no-effect control and ±100 the full control effect; nearly all actives have a fitted effect of over 50% in size
Target sequence (O75164 whole entry, looked up, the tested form may be a part): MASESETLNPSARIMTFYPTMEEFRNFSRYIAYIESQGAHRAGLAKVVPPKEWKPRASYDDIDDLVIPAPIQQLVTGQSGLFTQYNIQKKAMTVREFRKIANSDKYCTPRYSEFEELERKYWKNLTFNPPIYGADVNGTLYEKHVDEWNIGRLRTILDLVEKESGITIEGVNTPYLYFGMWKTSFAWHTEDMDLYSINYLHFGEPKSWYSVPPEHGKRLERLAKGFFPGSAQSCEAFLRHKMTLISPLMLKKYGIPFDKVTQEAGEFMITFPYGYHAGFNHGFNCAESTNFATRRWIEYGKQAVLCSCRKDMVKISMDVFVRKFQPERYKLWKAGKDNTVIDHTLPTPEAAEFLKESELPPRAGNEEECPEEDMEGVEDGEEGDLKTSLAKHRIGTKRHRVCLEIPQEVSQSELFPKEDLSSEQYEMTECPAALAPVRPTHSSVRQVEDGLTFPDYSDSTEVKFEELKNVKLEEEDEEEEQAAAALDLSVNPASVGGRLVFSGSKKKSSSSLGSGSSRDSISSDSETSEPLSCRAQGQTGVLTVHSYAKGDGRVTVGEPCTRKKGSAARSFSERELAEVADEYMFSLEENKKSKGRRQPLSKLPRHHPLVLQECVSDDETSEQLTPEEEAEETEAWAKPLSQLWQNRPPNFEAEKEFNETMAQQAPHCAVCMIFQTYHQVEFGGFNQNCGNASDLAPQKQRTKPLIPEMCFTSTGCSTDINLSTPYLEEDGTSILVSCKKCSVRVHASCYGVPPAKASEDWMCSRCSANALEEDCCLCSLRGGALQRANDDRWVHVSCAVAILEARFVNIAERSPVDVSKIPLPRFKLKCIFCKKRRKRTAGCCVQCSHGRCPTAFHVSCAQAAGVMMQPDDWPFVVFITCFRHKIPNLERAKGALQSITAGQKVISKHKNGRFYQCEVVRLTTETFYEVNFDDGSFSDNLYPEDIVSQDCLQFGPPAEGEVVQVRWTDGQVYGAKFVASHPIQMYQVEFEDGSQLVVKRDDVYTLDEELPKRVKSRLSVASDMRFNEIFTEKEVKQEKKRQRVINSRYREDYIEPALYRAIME
G9a block: inhibitors of human histone lysine methyltransferase G9a. AID 504332. G9a H3K9 monomethylation, AlphaScreen, 2 h. hit rate 8.8% among 350,000. Potency, µM (doses to about 102 µM), without a hit: top-dose activity, negative = inhibition, most hits filed as inhibitors. Q96KQ7; further: on the % scale 0 is the no-effect control and ±100 the full control effect; nearly all actives have a fitted effect of over 75% in size
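Enzyme 20 nM + cpd, 15 min RT; add b-H3K9 pep 500 nM / SAM 20 uM; 2 h RT; anti-H3K9me1 Ab 0.5 ug/mL + SA donor / anti-rabbit acceptor beads 20 ug/mL each, 10 min; AlphaScreen read.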
HP1b chromo inh: HP1-beta chromodomain-methylated histone interaction inhibition; P83916; AlphaScreen HP1-beta / biotin-H3K9me3 peptide binding; hit rate 0.56% among 390,000; Potency, µM (highest dose often 114 µM), for the others: at the highest dose activity change, negative = inhibition, actives largely listed as inhibitors; AID 540317; further: nearly all actives have a fitted effect of over 70% in size
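AlphaScreen: HP1-beta (50 nM) preformed 30 min with biotin-H3(1-18)K9me3 peptide (50 nM) in PBS pH 7.4, 0.01% Tween-20. Compound added for 30 min at RT, then streptavidin donor/nickel chelate acceptor beads (10 ug/mL) for 30 min.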
Sfp PPTase inh: blocks B. subtilis Sfp PPTase activity; hit rate 3.5% among 310,000; Potency, µM, for inactives: largest response in the series, negative = inhibition, usual class: inhibitors; Q9F4F7; Biochemical Sfp PPTase activity, qHTS;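 further: the enzyme is Sfp with the accession as filed and its product quenches rhodamine fluorescence; 0% = enzyme reaction without inhibitor and -100% = no enzyme wells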
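After 15 min at room temperature with compound, 15 nM Sfp received 5 uM rhodamine-CoA plus 12.5 uM BHQ-2-ybbR (50 mM Hepes pH 7.6, 10 mM MgCl2). Rate came from the fluorescence difference over 30 min, ex 525/em 598 nm.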
The depositor's hits bear a star; ? = inconclusive; nt = no result given; [ ] = remark or other dose. The call rests on the fitted dose curve; in most records, active means well fitted curve in the direction sought with a large enough effect; inconclusive means small, poorly fitted or top-dose-only effect, or another doubt; inactive means no such curve, though single readings can be large; an effect the other way counts as inactive or inconclusive. Potency means the concentration at half of the fitted maximal effect.

SMILES	BAZ2B inh	JMJD2A Tudor inh	G9a block	HP1b chromo inh	Sfp PPTase inh
COc1ccc([C@@H]2C(C#N)=C(N)S[C@@H](c3ccccc3)[C@@H]2[N+](=O)[O-])cc1	-36%	-9%[57.1 µM]	0%[59 µM]	-17%	17%
Cc1ccc2nc(N3CCC(C(=O)N4CCN(c5cccc(Cl)c5)CC4)CC3)[nH]c2c1	71µM*	56µM*	-36%[59 µM]	0%[57 µM]	nt
c1coc(-c2nc3nc4ccccc4nc3n2CC2CCCO2)c1 (stereo not drawn)	0%	-10%	50µM*	33%	79µM*
Cc1ccc(Sc2ncccc2C(=O)NCC(c2ccc(F)cc2)N2CCOCC2)cc1C (stereo not drawn)	-9%	?	0.89µM*	38%	nt
COc1cccc(-c2cc(C(=O)N3CCN(Cc4ccc5c(c4)OCO5)CC3)on2)c1	-38%	-27%	-2%	29%	0%
CCCn1c(N)c(N(CCOC)C(=O)c2cc(-c3ccco3)nc3ccccc23)c(=O)[nH]c1=O	?	?	40µM*	14%	45µM*
O=C(O)c1ccccc1-c1c2cc(I)c(=O)c(I)c-2oc2c(I)c(O)c(I)cc12	nt	18µM*	nt	?	?
CCOC(=O)N1CCN(S(=O)(=O)c2ccc(C(=O)NNc3nc4ccc(Cl)cc4s3)cc2)CC1	-6%	-25%	79µM*	23%	5%
CCOc1ccccc1N1CCN(S(=O)(=O)c2ccc3c4c(cccc24)C(=O)N3)CC1	50µM*	56µM*	?	-16%	-1%
CCOc1ccc2c(c1)c(N=NC(N)=S)c(O)n2C	-19%	-12%	4%[59 µM]	46%	-12%
C=CCNC(=O)c1onc(CSc2cccc3ccccc23)c1C(=O)O	-23%	-26%	5%[0.501 µM]	27%	11%
S=C(Nc1ccccc1)Nn1cnnc1	?	-26%	1.4µM*	-19%	13µM*
COC(=O)c1ccc(/C=N\N2CCN(Cc3ccc(C)cc3)CC2)cc1	-29%	-12%	20%[2.33 µM]	11%	9%
Cc1ccc(C(OCC(C)(C)C[N+](C)(C)C)c2ccccc2)cc1 (stereo not drawn)	-10%	22µM*	35%[59 µM]	17%	45µM*
CCOC(=O)c1cnc2c(C)cccc2c1NCCc1ccc(OC)c(OC)c1	43%	22%	6%[59 µM]	67%	-12%
COC(=O)[C@@]1(Cc2ccccc2)[C@H]2c3cc(C(=O)N(C)C)n(Cc4cc(F)c(F)c(F)c4)c3C[C@H]2CN1C(=O)c1ccccc1	nt	nt	nt	nt	0%
CC(=O)NCc1ccc(S(=O)(=O)N2CCCN(C)CC2)cc1	-14%	25µM*	79µM*	4%	-26%
CCOC(=O)CN1CC23C=CC(O2)C(C(=O)N2CCN(c4ccc(F)cc4)CC2)C3C1=O (stereo not drawn)	-2%	-21%	-50%	22%	4%
CCOC(=O)c1ccc(CNC(=O)Cn2nnc(-c3cccc(C)c3)n2)o1	-4%	nt	5%	nt	8%
CCCCc1cc(-c2n[nH]c(=S)o2)c2ccccc2n1	?	-25%	4.5µM*	16%	-7%
CN1C(=O)CC(NNC(=O)c2ccc(Cl)cc2)C1=O (stereo not drawn)	2%	-9%	34%	8%	-6%
Brc1ccc(-c2nc3ncccn3c2Nc2ccc3c(c2)OCCO3)o1	50µM*	?	?	-5%	-20%
COC(=O)c1ccc(CN2CCCC(C(=O)Nc3ccc(-c4ccn[nH]4)cc3)C2)cc1 (stereo not drawn)	-9%	-12%	nt	19%	4%
CSc1nnc(-c2ccccc2N=Cc2c(C)[nH]n(-c3ccccc3)c2=O)c(=O)[nH]1	?	-18%	20%[0.501 µM]	11%	11%
COc1ccc(NC(=S)Nn2cnnc2)cc1OC	-33%	18µM*	4µM*	?	20µM*
COc1cc(/C=C2\SC(=S)N(CCCCC(=O)O)C2=O)ccc1OS(=O)(=O)c1ccc(C)cc1	35µM*	50µM*	?	?	nt
CC(C)c1nnc(NC(=O)CN(C)S(=O)(=O)c2ccc3c(c2)OCCO3)s1	-1%	-4%	5%	32%	16%
CN1CCN(C(=S)NC(=O)c2cccc([N+](=O)[O-])c2)CC1	5%	-16%	-12%	22%	32µM*
Cc1cc(-c2ccc(F)cc2)nc2cc(C(N)=O)nn12	-7%	-27%	56µM*	-2%	-23%
CN(C)/C=C/C(=O)c1cc(N2CCOCC2)ccc1[N+](=O)[O-]	-17%	8%	-8%	28%	8%
